# Data: the supplement of paper PMC4466140
# How the values were obtained:
# Assay in all cases: SPOT peptide array binding signal intensity (averaged, normalized) (arbitrary units (background-subtracted, floor 0; scale differs between SH3 domains)); higher = stronger binding of the SH3 domain to the peptide
# AgAbp1 = target: AgAbp1
# Procedure, shortened: (§1)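 GST-fused SH3 domains from four yeast species were expressed in E. coli BL21(DE3), purified on glutathione Sepharose and incubated at 10 μg/ml overnight at 4°C in TBS-based blocking buffer on cellulose membranes carrying synthetic 15-mer peptides, with cysteines replaced by serines. Bound protein was detected with anti-GST antibody, an HRP anti-mouse secondary and luminol, then imaged and quantified with Genespotter. Binding signal is the normalized, background-subtracted spot intensity averaged over replicates, in arbitrary units that differ between domains.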
# AgBbc1 = target: AgBbc1
# Procedure, shortened: as §1
# AgBem1-D1 = target: AgBem1-D1
# Procedure, shortened: as §1
# AgBzz1-D1 = target: AgBzz1-D1
# Procedure, shortened: as §1
# AgBzz1-D2 = target: AgBzz1-D2
# Procedure, shortened: as §1
# AgCyk3 = target: AgCyk3
# Procedure, shortened: as §1
# AgFus1 = target: AgFus1
# Procedure, shortened: as §1
# AgHof1 = target: AgHof1
# Procedure, shortened: as §1
# AgHse1 = target: AgHse1
# Procedure, shortened: as §1
# AgLsb1 = target: AgLsb1
# Procedure, shortened: as §1
# AgLsb4 = target: AgLsb4
# Procedure, shortened: as §1
# AgMyo5 = target: AgMyo5
# Procedure, shortened: as §1
# AgNbp2 = target: AgNbp2
# Procedure, shortened: as §1
# AgRvs167 = target: AgRvs167
# Procedure, shortened: as §1
# AgSho1 = target: AgSho1
# Procedure, shortened: as §1
# AgSla1-D1-D2 = target: AgSla1-D1-D2
# Procedure, shortened: as §1
# AgSla1-D3 = target: AgSla1-D3
# Procedure, shortened: as §1
# CaAbp1-D1 = target: CaAbp1-D1
# Procedure, shortened: as §1
# CaAbp1-D2 = target: CaAbp1-D2
# Procedure, shortened: as §1
# CaBbc1 = target: CaBbc1
# Procedure, shortened: as §1
# CaBem1-D1 = target: CaBem1-D1
# Procedure, shortened: as §1
# CaBzz1-D1 = target: CaBzz1-D1
# Procedure, shortened: as §1
# CaBzz1-D2 = target: CaBzz1-D2
# Procedure, shortened: as §1
# CaCyk3 = target: CaCyk3
# Procedure, shortened: as §1
# CaFus1 = target: CaFus1
# Procedure, shortened: as §1
# CaHof1 = target: CaHof1
# Procedure, shortened: as §1
# CaHse1 = target: CaHse1
# Procedure, shortened: as §1
# CaLsb1 = target: CaLsb1
# Procedure, shortened: as §1
# CaLsb4 = target: CaLsb4
# Procedure, shortened: as §1
# CaMyo5 = target: CaMyo5
# Procedure, shortened: as §1
# CaNbp2 = target: CaNbp2
# Procedure, shortened: as §1
# CaRvs167 = target: CaRvs167
# Procedure, shortened: as §1
# CaRvs167-3 = target: CaRvs167-3
# Procedure, shortened: as §1
# CaSho1 = target: CaSho1
# Procedure, shortened: as §1
# CaSla1-D1-D2 = target: CaSla1-D1-D2
# Procedure, shortened: as §1
# CaSla1-D3 = target: CaSla1-D3
# Procedure, shortened: as §1
# ScAbp1 = target: ScAbp1
# Procedure, shortened: as §1
# ScBbc1 = target: ScBbc1
# Procedure, shortened: as §1
# ScBem1-D1 = target: ScBem1-D1
# Procedure, shortened: as §1
# ScBzz1-D1 = target: ScBzz1-D1
# Procedure, shortened: as §1
# ScBzz1-D2 = target: ScBzz1-D2
# Procedure, shortened: as §1
# ScCyk3 = target: ScCyk3
# Procedure, shortened: as §1
# ScFus1 = target: ScFus1
# Procedure, shortened: as §1
# ScHof1 = target: ScHof1
# Procedure, shortened: as §1
# ScHse1 = target: ScHse1
# Procedure, shortened: as §1
# ScLsb1 = target: ScLsb1
# Procedure, shortened: as §1
# ScLsb2 = target: ScLsb2
# Procedure, shortened: as §1
# ScLsb3 = target: ScLsb3
# Procedure, shortened: as §1
# ScLsb4 = target: ScLsb4
# Procedure, shortened: as §1
# ScMyo3 = target: ScMyo3
# Procedure, shortened: as §1
# ScMyo5 = target: ScMyo5
# Procedure, shortened: as §1
# ScNbp2 = target: ScNbp2
# Procedure, shortened: as §1
# ScPex13 = target: ScPex13
# Procedure, shortened: as §1
# ScRvs167 = target: ScRvs167
# Procedure, shortened: as §1
# ScSho1 = target: ScSho1
# Procedure, shortened: as §1
# ScSla1-D1-D2 = target: ScSla1-D1-D2
# Procedure, shortened: as §1
# ScSla1-D3 = target: ScSla1-D3
# Procedure, shortened: as §1
# SpAbp1-D1 = target: SpAbp1-D1
# Procedure, shortened: as §1
# SpBbc1 = target: SpBbc1
# Procedure, shortened: as §1
# SpBzz1-D1 = target: SpBzz1-D1
# Procedure, shortened: as §1
# SpBzz1-D2 = target: SpBzz1-D2
# Procedure, shortened: as §1
# SpCyk3 = target: SpCyk3
# Procedure, shortened: as §1
# SpHof1 = target: SpHof1
# Procedure, shortened: as §1
# SpHof1-2 = target: SpHof1-2
# Procedure, shortened: as §1
# SpHof1-3 = target: SpHof1-3
# Procedure, shortened: as §1
# SpHse1 = target: SpHse1
# Procedure, shortened: as §1
# SpLsb1 = target: SpLsb1
# Procedure, shortened: as §1
# SpLsb4 = target: SpLsb4
# Procedure, shortened: as §1
# SpMyo1 = target: SpMyo1
# Procedure, shortened: as §1
# SpNbp2 = target: SpNbp2
# Procedure, shortened: as §1
# SpPex13 = target: SpPex13
# Procedure, shortened: as §1
# SpRvs167 = target: SpRvs167
# Procedure, shortened: as §1
# SpSla1-D1-D2 = target: SpSla1-D1-D2
# Procedure, shortened: as §1
# SpSla1-D3 = target: SpSla1-D3
# Procedure, shortened: as §1
binder,measurement,setting,value
DRIRMFIRFPKFLLE,SPOT peptide array binding signal intensity,AgAbp1,9.5
same,SPOT peptide array binding signal intensity,AgBbc1,5
same,SPOT peptide array binding signal intensity,AgBem1-D1,153
same,SPOT peptide array binding signal intensity,AgBzz1-D1,12
same,SPOT peptide array binding signal intensity,AgBzz1-D2,20
same,SPOT peptide array binding signal intensity,AgCyk3,5.5
same,SPOT peptide array binding signal intensity,AgFus1,524
same,SPOT peptide array binding signal intensity,AgHof1,27.5
same,SPOT peptide array binding signal intensity,AgHse1,1880
same,SPOT peptide array binding signal intensity,AgLsb1,1
same,SPOT peptide array binding signal intensity,AgLsb4,105
same,SPOT peptide array binding signal intensity,AgMyo5,0.5
same,SPOT peptide array binding signal intensity,AgNbp2,278
same,SPOT peptide array binding signal intensity,AgRvs167,4.33
same,SPOT peptide array binding signal intensity,AgSho1,132
same,SPOT peptide array binding signal intensity,AgSla1-D1-D2,236
same,SPOT peptide array binding signal intensity,AgSla1-D3,5.5
same,SPOT peptide array binding signal intensity,CaAbp1-D1,470
same,SPOT peptide array binding signal intensity,CaAbp1-D2,318
same,SPOT peptide array binding signal intensity,CaBbc1,22.2
same,SPOT peptide array binding signal intensity,CaBem1-D1,27
same,SPOT peptide array binding signal intensity,CaBzz1-D1,4
same,SPOT peptide array binding signal intensity,CaBzz1-D2,6.75
same,SPOT peptide array binding signal intensity,CaCyk3,30.5
same,SPOT peptide array binding signal intensity,CaFus1,1830
same,SPOT peptide array binding signal intensity,CaHof1,0.5
same,SPOT peptide array binding signal intensity,CaHse1,191
same,SPOT peptide array binding signal intensity,CaLsb1,0.5
same,SPOT peptide array binding signal intensity,CaLsb4,108
same,SPOT peptide array binding signal intensity,CaMyo5,42.5
same,SPOT peptide array binding signal intensity,CaNbp2,1050
same,SPOT peptide array binding signal intensity,CaRvs167,238
same,SPOT peptide array binding signal intensity,CaRvs167-3,413
same,SPOT peptide array binding signal intensity,CaSho1,1280
same,SPOT peptide array binding signal intensity,CaSla1-D1-D2,67
same,SPOT peptide array binding signal intensity,CaSla1-D3,182
same,SPOT peptide array binding signal intensity,ScAbp1,52.5
same,SPOT peptide array binding signal intensity,ScBbc1,1.5
same,SPOT peptide array binding signal intensity,ScBem1-D1,3
same,SPOT peptide array binding signal intensity,ScBzz1-D1,16
same,SPOT peptide array binding signal intensity,ScBzz1-D2,12.5
same,SPOT peptide array binding signal intensity,ScCyk3,62
same,SPOT peptide array binding signal intensity,ScFus1,601
same,SPOT peptide array binding signal intensity,ScHof1,1.25
same,SPOT peptide array binding signal intensity,ScHse1,1400
same,SPOT peptide array binding signal intensity,ScLsb1,≤ 0
same,SPOT peptide array binding signal intensity,ScLsb2,≤ 0
same,SPOT peptide array binding signal intensity,ScLsb3,87
same,SPOT peptide array binding signal intensity,ScLsb4,19
same,SPOT peptide array binding signal intensity,ScMyo3,1
same,SPOT peptide array binding signal intensity,ScMyo5,1
same,SPOT peptide array binding signal intensity,ScNbp2,356
same,SPOT peptide array binding signal intensity,ScPex13,14.8
same,SPOT peptide array binding signal intensity,ScRvs167,22.7
same,SPOT peptide array binding signal intensity,ScSho1,870
same,SPOT peptide array binding signal intensity,ScSla1-D1-D2,48.5
same,SPOT peptide array binding signal intensity,ScSla1-D3,69
same,SPOT peptide array binding signal intensity,SpAbp1-D1,334
same,SPOT peptide array binding signal intensity,SpBbc1,2.5
same,SPOT peptide array binding signal intensity,SpBzz1-D1,103
same,SPOT peptide array binding signal intensity,SpBzz1-D2,5.5
same,SPOT peptide array binding signal intensity,SpCyk3,16
same,SPOT peptide array binding signal intensity,SpHof1,264
same,SPOT peptide array binding signal intensity,SpHof1-2,35.8
same,SPOT peptide array binding signal intensity,SpHof1-3,1130
same,SPOT peptide array binding signal intensity,SpHse1,1300
same,SPOT peptide array binding signal intensity,SpLsb1,1.25
same,SPOT peptide array binding signal intensity,SpLsb4,139
same,SPOT peptide array binding signal intensity,SpMyo1,10.8
same,SPOT peptide array binding signal intensity,SpNbp2,957
same,SPOT peptide array binding signal intensity,SpPex13,38
same,SPOT peptide array binding signal intensity,SpRvs167,40.3
same,SPOT peptide array binding signal intensity,SpSla1-D1-D2,≤ 0
same,SPOT peptide array binding signal intensity,SpSla1-D3,49
